Data as given in PubChem BioAssay (EPA / NIEHS).
Active and inactive are the calls of the source. Rule for the calls: active = hit-call score of the fitted dose curve at least 0.9, where 1 is the maximum; inactive = score below 0.9.

The compounds below were run on urokinase plasminogen activator (uPA), PLAU (gene 5328) (assay: BSK_BE3C_uPA: BioMAP Diversity Plus: BE3C Assay for urokinase plasminogen activator (uPA) Biomarker Activity (AID 2283038)). Conditions: primary human bronchial epithelial cells; actives raise or lower the signal.
Method: BSK_BE3C is a cell-based, multiplexed-readout assay that uses bronchial epithelial cell, a human lung primary cell, with measurements taken at 24 hours after chemical dosing in a 96-well plate.BSK_BE3CA is an assay component measured in the BSK_BE3C assay. It measures uPA antibody related to regulation of gene expression using ELISA technology.Data from the assay component BSK_BE3CA was analyzed into 1 assay endpoint. This assay endpoint, BSK_BE3CA, was analyzed with bidirectional fitting relative to DMSO as the negative control and baseline of activity. Using a type of binding reporter, gain or loss-of-signal activity can be used to understand changes in the signaling as they relate to the gene PLAU. Furthermore, this assay endpoint can be referred to as a primary readout, because this assay has produced multiple assay endpoints where this one serves a signaling function. To generalize the intended target to other relatable targets, this assay endpoint is annotated to the protease intended target family, where the subfamily is serine protease.
The levels of cell surface (or secreted, indicated by the prefix "s") biomarker endpoints were measured by ELISA. Overt cytotoxicity to cells in confluent adherent cultures (all systems other than the BT system) was assessed by measuring total protein levels using sulforhodamine B (SRB) staining in parallel cultures at the time of biomarker measurements, indicated as SRB endpoints. For proliferation assays for adherent cell types, individual cell types are cultured at sub-confluence and relative cell numbers quantified by SRB staining at time points optimized for each system (48 h: 3C and CASM3C systems; 72 h: BT and HDF3CGF systems; 96 h: SAg system). SRB was performed by staining cells with 0.1% SRB after fixation with 10% TCA and reading wells at 560 nm.Viability and proliferation of PBMC (T cells) was quantified by Alamar Blue reduction for the SAg and BT systems. For PBMC viability (referred to as PBMC Cytotoxicity within the assay endpoint names), cells were plated (75,000/well in a 96-well plate) and then chemical samples added for 1 h before addition of activators, SEB and TSST-1 (20 ng/mL final concentration each). Cells were incubated for 90 h. Then, Alamar Blue (20 uL/well) (Invitrogen, Cat DAL1100) was added for 6 h, and the plates were read with a fluorescence microplate reader at 546/580 nm (excitation/emission). For PBMC proliferation, cells were plated and activated as above but incubated for only 16 h prior to addition of Alamar Blue. Plates were read after 6 h.
In the case of `NCC(F)(F)C(F)(F)C(F)(F)C(F)(F)F`, the outcome is reported as “inactive”. With `Cc1cccc(O)c1C` the outcome was “inactive”. `FC(F)(F)COC(OCC(F)(F)F)OCC(F)(F)F` was tested, and the outcome was “inactive”. For `CNC(C)=O`, the outcome was “inactive”. `OC(O)(C(F)C(O)(O)C(F)(F)F)C(F)(F)F` was tested, and the outcome was “inactive”. With `C[Si](C)(C)C(F)(F)C(F)(F)C(F)(F)F` the outcome was “inactive”. With `OC[C@H]1O[C@@](CO)(O[C@H]2O[C@H](CO)[C@@H](O)[C@H](O)[C@H]2O)[C@@H](O)[C@@H]1O` the outcome was “inactive”. With `CCCOc1ccc(S(=O)(=O)N2CCN(CC)CC2)cc1-c1nc2c(CC)n(Cc3ccccn3)nc2c(=O)[nH]1` the outcome was “inactive”. `C[C@]12C=CC(=O)C=C1CC[C@H]1[C@@H]3C[C@@H](O)[C@](O)(C(=O)CO)[C@@]3(C)C[C@H](O)[C@@]12F` was tested, and the outcome was “inactive”. For `NC(=O)N(O)[C@@H]1COc2cc(OCc3ccccc3)ccc21`, the outcome was “inactive”. `FC(F)C(F)(F)COCC1CO1` (stereo not given) was tested, and the outcome was “inactive”. `CCCCCCCCCCCCCCO` was tested, and the outcome was “inactive”. With `Nc1ccn([C@@H]2O[C@H](CO)[C@@H](O)[C@@H]2O)c(=O)n1` the outcome was “inactive”. With `CC(C)CC(C)O` (stereo not given) the outcome was “inactive”. For `Cc1ccc(S(=O)(=O)NC(=O)NN2CCCCCC2)cc1`, the outcome was “inactive”. In the case of `CCCCOC(=O)c1ccccc1`, the outcome is reported as “inactive”. For `OCc1ccccc1`, the outcome was “inactive”. `O=C(O)[C@H](O)[C@@H](O)C(=O)O` was tested, and the outcome was “inactive”. `Cn1cc[nH]c1=S` was tested, and the outcome was “inactive”. `CCN(CC)C(=S)SSC(=S)N(CC)CC` was tested, and the AC50 was 18.7 µM (active). For `CCCCCCCCCC`, the outcome was “inactive”. In the case of `CCn1nc(C)c2c1C(=O)NCC(c1ccc(O)cc1)=N2`, the outcome is reported as “inactive”. For `NNC(=O)c1ccncc1`, the outcome was “inactive”. In the case of `NC(=O)NN=Cc1ccc([N+](=O)[O-])o1`, the AC50 is reported as 7.99 µM (active). With `Cc1nc(-c2ccccn2)ncc1C(=O)Nn1cc(C)c2cc(F)ccc21` the outcome was “inactive”. `CCCc1ccccc1` was tested, and the outcome was “inactive”. In the case of `CC(=O)c1ccccc1`, the outcome is reported as “inactive”. With `OCCNCCO` the outcome was “inactive”. `CC(C)CCCCCCOC(=O)C1CCCCC1C(=O)OCCCCCCC(C)C` (stereo not given) was tested, and the outcome was “inactive”. In the case of `COS(C)(=O)=O`, the outcome is reported as “inactive”. In the case of `CCCCC(CC)C(=O)OCCOCCOCCOC(=O)C(CC)CCCC` (stereo not given), the outcome is reported as “inactive”. With `O=C(O)c1cccc(C(=O)O)c1` the outcome was “inactive”. For `OCc1c[nH]c2ccccc12`, the outcome was “inactive”. In the case of `O=c1[nH]cnc2c1ncn2[C@H]1CC[C@@H](CO)O1`, the outcome is reported as “inactive”. `c1ccc2ncccc2c1` was tested, and the outcome was “inactive”. `CCCCCCCCN(C)C` was tested, and the outcome was “inactive”. In the case of `CC[C@H](C)C(=O)O[C@H]1C[C@H](O)C=C2C=C[C@H](C)[C@H](CC[C@@H](O)C[C@@H](O)CC(=O)O)[C@H]21`, the outcome is reported as “inactive”. For `OC[C@H]1O[C@@H]2O[C@H]3[C@H](O)[C@@H](O)[C@@H](O[C@H]4[C@H](O)[C@@H](O)[C@@H](O[C@H]5[C@H](O)[C@@H](O)[C@@H](O[C@H]6[C@H](O)[C@@H](O)[C@@H](O[C@H]7[C@H](O)[C@@H](O)[C@@H](O[C@H]1[C@H](O)[C@H]2O)O[C@@H]7CO)O[C@@H]6CO)O[C@@H]5CO)O[C@@H]4CO)O[C@@H]3CO`, the outcome was “inactive”. `C=CN1CCCC1=O` was tested, and the outcome was “inactive”. In the case of `CCCCCCOC(=O)CC(CC(=O)OCCCCCC)(OC(=O)CCC)C(=O)OCCCCCC`, the outcome is reported as “inactive”.
